tim10-1 inh – inhibits growth of tim10-1 mutant yeast | S. cerevisiae tim10-1 ts strain growth, BacTiter-Glo, 24 h | inhibition, % at 20 µM | actives 2.2% (n = 330,000);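 active = inhibition of at least 40%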;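 note: mutant grown at 25 °C; 0% = DMSO wells with yeast and 100% = wells holding no yeast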
PfHsp90 set2 – reduces growth (ATP signal) of yeast expressing P. falciparum Hsp90; AID 504621; inhibition, % at 9.4 µM; S. cerevisiae expressing PfHsp90, BacTiter-Glo ATP, 48 h; yeast lacking PDR1 and PDR3 efflux regulators; actives 0.32% (n = 310,000);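 active = every replicate shows inhibition above about 80%, whatever the replicate mean, limit read from the data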;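 note: 0% = DMSO neutral controls and 100% = 20 µM radicicol positive controls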
V-ATPase pHluor – alters yeast V-ATPase proton transport. S. cerevisiae, pHLuorin cytosolic pH fluorescence. response, % at 10 µM. actives 0.37% (n = 350,000); in the data active = response mostly above about 7.3%, no sharp cut-off; inactive = mostly below about 5.4%; note: actives read high
TIM10 inh – inhibits growth of TIM10 yeast strain; S. cerevisiae TIM10 strain growth, BacTiter-Glo luminescence, 24 h; inhibition, % at 10 µM; actives 1.4% (n = 330,000); AID 463195;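 active = inhibition of 40% or more at the single tested concentration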;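 note: wild-type TIM10 isogenic control strain grown at permissive 25 °C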
tim23-1 inh – inhibits growth of tim23-1 mutant yeast; S. cerevisiae tim23-1 growth, BacTiter-Glo luminescence, 24 h; inhibition, % at 20 µM; actives 1.3% (n = 330,000); AID 463212;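 active = growth inhibition of the mutant yeast at or above 50%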;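 note: temperature-sensitive mutant grown at 25 °C; plate controls were DMSO-treated mutant yeast for no effect and medium wells lacking yeast for full effect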
tim10-1 confirm – confirmation of tim10-1 mutant yeast growth inhibitors; shares compounds with tim10-1 inh; S. cerevisiae tim10-1 ts strain growth, BacTiter-Glo, 24 h; inhibition, % at 20 µM; actives 56% (n = 7,400); AID 463213;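 active = inhibition of yeast growth at or above a set limit in either of two repeat tests at 20 µM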;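 note: tim10-1 mutant grown at permissive 25 °C to find synthetic lethal compounds; 0% = DMSO yeast wells and 100% = medium wells without yeast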
tim10 confirm – TIM10 yeast growth inhibition, confirmed; shares compounds with TIM10 inh; S. cerevisiae tim10 strain growth, BacTiter-Glo luminescence, 24 h; inhibition, % at 10 µM; actives 63% (n = 4,600); AID 463215;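 active = inhibition of yeast growth at or above a set limit in either of two replicates at 10 µM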;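 note: this counterscreen used the strain with wild-type TIM10; 0% = yeast with DMSO and 100% = medium wells lacking yeast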
tim23-1 conf – tim23-1 yeast growth inhibition, confirmed | shares compounds with tim23-1 inh | S. cerevisiae tim23-1 growth, BacTiter-Glo luminescence, 24 h | inhibition, % at 20 µM | actives 83% (n = 4,400);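 active = inhibition above about 39% in either of two replicate wells at 20 µM, limit read from the data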;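 note: temperature-sensitive tim23-1 mutant grown at 25 °C; 0% = DMSO wells with yeast and 100% = medium wells without yeast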
* marks the source's active call; other numbers are inactive results; . = no result given. Hits are enriched below; roughly 3.7% of the tested compounds scored in any of these assays.

SMILES	tim10-1 inh	PfHsp90 set2	V-ATPase pHluor	TIM10 inh	tim23-1 inh	tim10-1 confirm	tim10 confirm	tim23-1 conf
CC(OC(=O)C1CC1)C(=O)Nc1cccc(S(=O)(=O)N2CCOCC2)c1 (configuration not stated)	12.2	-1.7	-0.7	-1.0	7.7	.	.	.
Nc1ncccc1OCc1ccc(Cl)c(Cl)c1	-33.7	7.8	-1.4	-8.3	15.6	.	.	.
CCOC(=O)c1c(C)c(C(=O)NCc2cccs2)c(C)n1CC	13.5	-17.4	-0.6	7.7	13.3	.	.	.
CN1CCN(S(=O)(=O)c2ccc3c(c2)NC(=O)CS3)CC1	-17.5	-6.7	0.8	6.1	2.4	.	.	.
CCN1/C(=C/C=C/c2oc3ccc4ccccc4c3[n+]2CC)Oc2ccc3ccccc3c21	54.4*	.	.	61.7*	68.9*	56.2*	68.3*	64.2*
COc1ccc(/C=C2/C(=O)ON=C2C)cc1Br	7.7	-5.9	6.1	-32.5	-13.3	.	.	.
O=S(=O)(c1ccc2nc(N3CCN(c4ccccc4F)CC3)ccc2c1)N1CCCCC1	-7.5	-4.4	2.1	7.3	-0.3	.	.	.
COc1ccc(OC)c(-c2cc(C3CCN(c4cc(Cl)nc(N)n4)CC3)[nH]n2)c1	24.7	-28.5	1.7	30.5	26.0	.	.	.
CC(=O)Nc1ccc(NC(=O)COc2ccc(Br)cc2C)cc1	14.3	-6.1	-5.2	-8.4	12.7	.	.	.
CCC(C(=O)O/N=C(\N)c1ccccc1)c1ccccc1 (configuration not stated)	55.9*	-31.1	0.3	54.5*	56.4*	52.7*	48.6*	43.0*
N#C/C(=C\c1cccc(Br)c1)C(=O)N1CCCCC1	70.3*	-122.0	0.0	63.4*	81.2*	67.8*	73.5*	72.6*
O=C(Oc1cc(=O)oc2c1c(=O)n1c3c(cccc23)CC1)c1ccc(F)cc1	46.0*	.	-2.3	47.0*	70.8*	4.1	30.9	53.4*
O=C(NCC(=O)N1CC=C(c2ccccc2)CC1)c1ccco1	-4.5	.	-0.6	-11.6	19.6	.	.	.
O=C(Cc1ccc(Br)cc1)c1ccc(O)cc1O	58.2*	15.2	-1.0	60.6*	63.0*	66.2*	57.2*	53.0*
Oc1c(C=Nc2ccc(Cl)cn2)sc2ccccc12	6.1	-13.0	-2.5	0.4	-2.9	.	.	.
CCC1CCc2sc(C(=O)N3CCCN(C)CC3)cc2C1 (configuration not stated)	26.3	6.7	2.3	8.5	-7.0	.	.	.
N/C(CC(=O)Nc1ccc(F)c(Cl)c1)=N\OC(=O)c1cccs1	53.7*	-23.8	-0.4	80.8*	72.6*	36.8*	86.4*	83.2*
COCCCNC(=S)N/N=C/c1cccc(OC)c1O	19.4	.	-1.4	31.1	26.6	.	.	.
COC(=O)c1ccccc1NC(=S)NC(=O)c1ccccc1C	71.0*	.	1.1	69.5*	59.2*	65.2*	69.2*	-23.8
CCCCCCCCCn1c2c(c(=N)c3c1CCC3)CCCC2	51.5*	0.1	0.5	51.0*	79.9*	55.9*	46.2*	83.2*
CCN(CC)c1ccc(NC(=O)c2cc(Cl)ccc2OC)cc1	42.5*	-15.4	-0.7	25.8	50.0*	31.8*	.	43.8*
CSc1nnc2c3cc(F)ccc3n(C)c2n1	47.8*	83.5*	4.5	77.0*	51.5*	61.0*	80.8*	50.5*
CC(C)NC(=O)/C(C#N)=C/c1cccc(NC(=O)c2ccccc2Cl)c1	70.4*	-2.1	2.7	62.8*	78.4*	66.8*	0.9	67.0*
CC1Sc2ccc(S(=O)(=O)N3CCC(C(=O)N(C)Cc4ccccc4)CC3)cc2NC1=O (configuration not stated)	13.1	-12.5	1.8	5.2	11.1	.	.	.
C=CC[C@H](CC(=O)NCCO)C(=O)N[C@@H](COC(=O)[C@@H](CC=C)Cc1ccc(F)cc1)Cc1ccccc1	2.9	4.4	1.9	4.5	-4.6	.	.	.
SMILES	tim10-1 inh	PfHsp90 set2	V-ATPase pHluor	TIM10 inh	tim23-1 inh	tim10-1 confirm	tim10 confirm	tim23-1 conf
CNC(=O)c1nnsc1S(=O)c1ccc(Cl)cc1 (configuration not stated)	70.1*	-19.6	-2.4	76.5*	51.6*	67.8*	73.3*	50.8*
Cc1ccc(N2C(=O)N(CC(=O)Nc3cccc(Cl)c3)C(=O)C2C)cc1 (configuration not stated)	12.5	6.5	-3.9	7.0	31.4	.	.	.
O=C(OCc1nc2ccccc2[nH]1)C12CC3CC(CC(C3)C1)C2	57.8*	.	0.4	40.0	58.1*	50.6*	23.6	43.4*
COc1ccc(N(CC(=O)NCc2ccco2)C(=O)CCC(=O)Nc2nccs2)cc1	2.3	-8.9	-1.2	-1.5	6.3	.	.	.
O=C(Cc1ccccc1)n1nc(-c2ccco2)nc1SCc1ccccc1	10.3	.	-3.1	0.2	24.0	.	.	.
O=C1OC(c2ccc(Br)cc2)=N/C1=C\c1ccco1	57.1*	8.3	-1.5	44.8*	57.7*	25.9	9.9	44.4*
O=C(CSc1nc2ccccc2[nH]1)N=Nc1c(O)[nH]c2ccccc12	3.1	-4.3	-7.1	7.8	5.1	.	.	.
O=C(NC1CCCCCC1)c1ccc([N+](=O)[O-])s1	57.3*	.	7.5	29.3	63.2*	50.0*	.	48.2*
CCN1/C(=C/c2ccc3cc(C)ccc3[n+]2C)Sc2ccc3sccc3c21	.	11.2	3.5	.	.	.	.	.
Cc1nc(SCC(=O)NCc2ccco2)c2c(C)c(C)sc2n1	15.0	-22.3	-0.3	7.9	14.8	.	.	.
Fc1ccc(NC(=S)Nc2cccc3ccccc23)cc1	43.3*	-5.9	-1.5	24.2	52.1*	27.2	.	44.8*
O=[N+]([O-])c1ccc(Sc2ccncn2)c([N+](=O)[O-])c1	.	.	-0.5	.	.	.	.	.
Nc1ccc(C(=O)N/N=C/c2cn(Cc3ccccc3)c3ccccc23)cc1	-2.1	58.0	2.0	-2.3	11.9	.	.	.
CCOC(=O)COc1c(C=O)cc(Br)cc1OC	45.2*	.	-0.7	65.3*	61.1*	36.2*	53.2*	75.2*
CN(CC(=O)Nc1ccc(F)c(F)c1F)C(=O)C1=NN(c2ccccc2)C(=O)CC1	-9.1	-1.7	-0.8	3.1	-9.4	.	.	.
CC1=C2C3OC(=O)C(C)C3CCC2(C)C=C(Br)C1=O (configuration not stated)	.	.	-0.8	.	.	.	.	.
COc1ccc(/C=C/c2nnc(NC(=O)C(C)(C)C)s2)cc1	41.1*	3.3	-2.0	29.6	52.1*	31.4*	.	46.1*
Cc1cccc(NS(=O)(=O)c2ccc(-c3cnc(C4CC4)o3)cc2)c1C	58.5*	-21.3	-2.0	19.0	68.9*	51.6*	.	51.7*
